Experimental findings from PubChem BioAssay (NCI) are described below.

About 83,000 compounds went through this panel and 20% of them were active in at least one assay; those are over-represented in the sample as a whole.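 The endpoint reported here, percent growth, reads 100 for growth as untreated, 0 for no net growth and -100 for all cells dead.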 Unmarked numbers belong to inactive results. Active and inactive are the calls of the source. The calls were made as follows: active = growth percent below 10; inactive = the rest.

What all share (test): NCI-60 one-dose screen, 48 h (100 = growth as untreated, 0 = no growth, -100 = all killed)
Details in all cases: 10 µM unless noted

The subject of test [1] is T-47D breast.
In test [2] the test system is BT-549 breast.
Test [3] relates to MDA-MB-435 melanoma.
The test system of test [4] is SW-620 colon.
Test [5] relates to MCF7 breast.
Test [6] has as its system HCT-116 colon.
Test [7] concerns HCC-2998 colon.
In test [8] the test system is KM12 colon.

For `O=C1/C(=C/c2ccccn2)SC(=S)N1N1CCOCC1`, the growth in test [1] was 99.4%; in test [2], 99.9%; in test [3], 103%; in test [4], 97.6%; in test [5], 87.4%; in test [6], 104%. Also, the growth is 97.7% in test [7] and 103% in test [8].
Take `O=C1NC(=O)C(c2coc3cc(Br)ccc23)=C1c1c[nH]c2ccccc12`: the growth was 34.7% in test [1]; 67.9% in test [2]; -7.93% (active) in test [3]; 35.4% in test [4]; 30.4% in test [5]; 27.3% in test [6]. Further, the growth in test [7] is 108%; in test [8], 31.7%.
Take `O=C(Nc1cc(Cl)cc(Cl)c1)Oc1c(Cl)c(Cl)c(Cl)c(Cl)c1Cl`: the growth in test [1] is 77.5%; in test [2], 74.9%; in test [3], 75.9%; in test [4], 88.3%; in test [5], 83%; in test [6], 62.1%. The growth in test [7] is 93.4%; in test [8], 83.3%.
In the case of `CNCC[C@H](Oc1cccc2ccccc12)c1cccs1`, the growth in test [1] was 99.9%; in test [2], 94.2%; in test [3], 88.5%; in test [4], 106%; in test [5], 78.1%; in test [6], 68.8%. Further, the results for the growth in test [7] and in test [8] were 79% and 109%, respectively.
`Cc1ccc(S(=O)(=O)N2CCCN(c3nc(-c4ccccc4)nc4nc(-c5ccccc5)oc34)CC2)cc1`: the growth in test [1] is 90.8%; in test [2] it was 117%; in test [3] it was 104%; in test [4] it was 111%; in test [5] it was 93.4%; in test [6], 104%. Further, the results for the growth in test [7] and in test [8] were 107% and 109%, respectively.
For `Nc1cccc(-c2ccc(COc3ccc(CC4SC(=O)NC4=O)cc3)cc2)c1` (stereo not drawn), the growth is 50.3% in test [1]; 58.7% in test [2]; -17.7% (active) in test [3]; 34.2% in test [4]; 37.7% in test [5]; 32.1% in test [6]. Besides, the growth in test [7] is 87.4%; in test [8], 33.3%.
For the molecule `COc1ccc(C2CC(c3ccccc3)=NN2C(=O)c2cc(OC)c(OC)c(OC)c2)cc1O` (stereo not drawn), the growth in test [1] is 70.9%; in test [2], 39.7%; in test [3], -7.61% (active); in test [4], 32.1%; in test [5] it was 20.3%; in test [6], 13.8%. Also, the growth in test [7] was -1.27% (active); in test [8] it was 26.3%.
Take `C[C@H](c1nc2ccc(C#N)cc2[nH]1)[C@H]1CC[C@H]2[C@@H]3CCC4=CC(=O)CC[C@]4(C)[C@H]3CC[C@]12C`: the growth in test [1] was 29.4%; in test [2] it was 58.9%; in test [3], 84.2%; in test [4], 89.1%; in test [5], 59.5%; in test [6] it was 49.7%. Also, the growth in test [7] was 67.4%; in test [8], 68.9%.
In the case of `Cc1cccc(N=Nc2cccc(C)c2)c1`, the growth is 110% in test [1]; 108% in test [2]; 100% in test [3]; 106% in test [4]; 97.5% in test [5]; 111% in test [6]. Also, the growth was 112% in test [7] and 110% in test [8].
As to `Nc1ccc(-c2ccncc2)cc1NC(=O)N1CCCC1`, the growth in test [1] is 81.9%; in test [2], 104%; in test [3], 96.3%; in test [4], 98.2%; in test [5], 87%; in test [6], 86.8%. Further, the growth in test [7] was 94.4%; in test [8] it was 94.6%.
With `O=C1/C(=C/c2ccc(Cl)cc2)CN(C(=O)C(Cl)Cl)C/C1=C\c1ccc(Cl)cc1`, the growth is -58.3% (active) in test [1]; -82.6% (active) in test [2]; -95.3% (active) in test [3]; -78.9% (active) in test [4]; -70.8% (active) in test [5]; -86.6% (active) in test [6]. Moreover, the growth was -91.8% (active) in test [7] and -81.9% (active) in test [8].
In the case of `O=c1oc2ccccc2cc1-c1nn(-c2ccccc2)cc1-c1nn[nH]n1`, the growth in test [1] is 100%; in test [2], 103%; in test [3], 99.5%; in test [4] it was 102%; in test [5], 94.8%; in test [6], 96.5%. The growth in test [7] is 110%; in test [8], 106%.
`C=C[C@@]1(C)CC(=O)[C@@H](C(C)(C)c2cn(C)c3ccc(Br)cc23)C[C@@H]1O[Si](C)(C)C(C)(C)C`: the growth in test [1] was 89.6%; in test [2], 111%; in test [3], 101%; in test [4] it was 97.3%; in test [5], 80.1%; in test [6] it was 89.7%. Also, the growth is 109% in test [7] and 100% in test [8].
As to `Cn1c(C#N)ccc1-c1ccc(F)c(NC(=O)c2ccc(F)cc2)c1`, the growth in test [1] was 60.4%; in test [2] it was 80%; in test [3], -11.2% (active); in test [4] it was 44.9%; in test [5], 49.4%; in test [6], 77.4%. The growth in test [7] was 90.5%; in test [8], 60.9%.
For the molecule `CCOC(=O)c1nnn(Cc2cc(=O)oc3ccc(O)cc23)c1C`, the growth was 98% in test [1]; 110% in test [2]; 104% in test [3]; 98.2% in test [4]; 92.4% in test [5]; 96% in test [6]. For the same molecule, the growth is 97.3% in test [7] and 102% in test [8].
Regarding `CCOC(=O)c1c(C)nc2c(c1N)C(=O)C(=O)N2Cc1ccc(OC)cc1`, the growth in test [1] was 49.1%; in test [2] it was 80.5%; in test [3] it was 31%; in test [4], 41.9%; in test [5], 18.6%; in test [6], 25.1%. In addition, the values for the growth in test [7] and in test [8] were 99.3% and 25.7%, respectively.
